Test results as given in the supplement of paper PMC3545927.
This is one part of the list. The hit rate among all sequences tested is not known here.

Target: furin, P09958
Test: furin cleavage Z-score vs untreated control; higher = more cleavage, active = 3.5 or more, inactive = 1 or less, 8 variable residues between constant flanks
How it was run: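 The cleavage Z-score was derived for purified furin acting on 8-mer peptides held on magnetic beads and fused to a cDNA oligonucleotide. Digests lasted 7.5, 15 or 30 min at 1:10 enzyme:substrate in 50 mM HEPES pH 7.5 with CaCl2 and NaCl. Sequencing counts of released DNA, log-transformed against furin-free reactions, were lowess-adjusted and scaled by median absolute deviation.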

furin, P09958, sequence (P09958 whole entry): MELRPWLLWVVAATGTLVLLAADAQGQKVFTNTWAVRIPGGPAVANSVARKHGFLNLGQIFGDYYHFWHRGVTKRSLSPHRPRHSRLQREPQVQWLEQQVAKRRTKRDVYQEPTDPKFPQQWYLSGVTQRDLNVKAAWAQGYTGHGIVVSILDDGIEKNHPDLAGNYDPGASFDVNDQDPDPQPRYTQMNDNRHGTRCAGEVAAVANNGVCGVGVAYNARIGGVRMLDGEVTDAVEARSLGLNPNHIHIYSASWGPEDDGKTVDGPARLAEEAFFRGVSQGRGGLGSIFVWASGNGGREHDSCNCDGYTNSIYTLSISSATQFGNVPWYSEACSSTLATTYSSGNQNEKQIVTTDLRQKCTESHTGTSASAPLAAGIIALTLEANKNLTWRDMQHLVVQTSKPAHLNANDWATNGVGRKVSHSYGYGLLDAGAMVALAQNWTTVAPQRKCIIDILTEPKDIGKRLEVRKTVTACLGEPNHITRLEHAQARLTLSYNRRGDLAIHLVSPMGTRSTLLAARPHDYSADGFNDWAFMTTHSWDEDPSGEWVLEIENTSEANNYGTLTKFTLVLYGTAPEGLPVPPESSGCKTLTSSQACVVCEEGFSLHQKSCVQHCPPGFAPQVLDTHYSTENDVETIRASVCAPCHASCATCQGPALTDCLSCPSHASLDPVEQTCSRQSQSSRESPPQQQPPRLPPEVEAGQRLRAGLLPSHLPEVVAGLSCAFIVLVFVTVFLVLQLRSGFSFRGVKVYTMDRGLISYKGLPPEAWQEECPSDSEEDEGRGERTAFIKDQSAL

| Sequence | furin cleavage Z-score (7.5 min) | furin cleavage Z-score (15 min) | furin cleavage Z-score (30 min) |
| --- | --- | --- | --- |
| CAKVCCSMSYAGNASASA [HC1994] | 1.97 | 0.312 (inactive) | 0.855 (inactive) |
| CARSRRGLFAAGNASASA [FS-2816] | 2.59 | 2.97 | 6.66 (active) |
| CARFDRQIFIAGNASASA [FS-2012] | -0.31 (inactive) | -0.173 (inactive) | -0.368 (inactive) |
| CARSRRGIFIAGNASASA [FS-2312] | 1.57 | 2.13 | 4.7 (active) |
| CARLRRGLAAAGNASASA [FS-1908] | 0.841 (inactive) | 1.22 | 1.44 |
| CAREKRGPSGAGNASASA [FS-3153] | 0.65 (inactive) | -0.112 (inactive) | 0.123 (inactive) |
| CAREKRFTFVAGNASASA [FS-1694] | -0.942 (inactive) | 0.437 (inactive) | 3.16 |
| CAREKRGWTMAGNASASA [FS-2549] | 0.613 (inactive) | 1.51 | 2.06 |
| CAREKRFCTGAGNASASA [FS-2329] | 2.75 | 4.22 (active) | 4.58 (active) |
| CAREKRGLFGAGNASASA [FU1] | 0.425 (inactive) | 4.29 (active) | 0.496 (inactive) |
| CAVVCCSMEYAGNASASA [HC2072] | -2.66 (inactive) | 0.354 (inactive) | 1.04 |
| CAGGRHLIFCAGNASASA [HC854] | -0.514 (inactive) | -0.469 (inactive) | -1.05 (inactive) |
| CAKQSGENLPAGNASASA [HC949] | 0.51 (inactive) | -0.215 (inactive) | -0.135 (inactive) |
| CAEYDLELITAGNASASA [HC1549] | -0.697 (inactive) | -1.21 (inactive) | -2.02 (inactive) |
| CASLKKIKRSAGNASASA [FS-297] | 7.52 (active) | 5.89 (active) | 5.86 (active) |
| CAKSSRIKRSAGNASASA [FS-46] | 11.3 (active) | 10.3 (active) | 8.65 (active) |
| CAVRTRIKRSAGNASASA [FS-1179] | 12.5 (active) | 13.6 (active) | 9.29 (active) |
| CACPNIIKRSAGNASASA [FS-1515] | 2.47 | 0.593 (inactive) | 1.43 |
| CAASPKGPVIAGNASASA [HC706] | 0.401 (inactive) | -0.666 (inactive) | -0.477 (inactive) |
| CATDNSSPPVAGNASASA [HC766] | 0.776 (inactive) | 0.102 (inactive) | -1.25 (inactive) |
| CAGHFRLKRTAGNASASA [FS-781] | 7.47 (active) | 7.94 (active) | 7.12 (active) |
| CAATSRTKRFAGNASASA [FS-403] | 8.04 (active) | 8.57 (active) | 8.59 (active) |
| CAGNRRLKRFAGNASASA [FS-330] | 8.6 (active) | 8.74 (active) | 8.35 (active) |
| CAYIRRTKRFAGNASASA [FS-576] | 1.05 | 1.14 | 0.61 (inactive) |
| CATHRRTKRFAGNASASA [FS-1291] | 4.37 (active) | 4.6 (active) | 3.54 (active) |
| CATLKRTRKFAGNASASA [FS-728] | 0.831 (inactive) | 2.85 | 1.42 |
| CAATSILGIGAGNASASA [HC822] | -1.81 (inactive) | -0.57 (inactive) | 0.323 (inactive) |
